# Screens deposited in PubChem BioAssay by National Center for Advancing Translational Sciences (NCATS).
# Rows were chosen to be rich in hits. Some 10% of all compounds tested hit in one or more screens of this group.
# G9a block – blocks human histone lysine methyltransferase G9a | Q96KQ7 | G9a H3K9 monomethylation, AlphaScreen, 2 h | Potency, µM (top dose mostly 102 µM), without a hit: at the highest dose activity, negative = inhibition, hits mostly inhibitors | 350,000 tested, 8.8% active; note: % is set by controls: 0 for no effect and ±100 for the full control effect; nearly all actives have a fitted effect of over 75% in size
#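 AlphaScreen detection with an anti-monomethyl H3K9 antibody quantified product after a 2 h room-temperature reaction containing 500 nM biotinylated H3K9 peptide, 20 µM SAM and 20 nM enzyme, which had been preincubated 15 min with compound.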
# GLS inh – glutaminase GLS (human) inhibition; O94925; GLS enzymatic activity, qHTS titration; Potency, µM (series often up to 45.5 µM), without a hit: at the top dose activity change, negative = inhibition, actives largely listed as inhibitors; 410,000 tested, 0.21% active; AID 624170; note: % is set by controls: 0 for no effect and ±100 for the full control effect
# Target sequence (O94925 whole entry, looked up): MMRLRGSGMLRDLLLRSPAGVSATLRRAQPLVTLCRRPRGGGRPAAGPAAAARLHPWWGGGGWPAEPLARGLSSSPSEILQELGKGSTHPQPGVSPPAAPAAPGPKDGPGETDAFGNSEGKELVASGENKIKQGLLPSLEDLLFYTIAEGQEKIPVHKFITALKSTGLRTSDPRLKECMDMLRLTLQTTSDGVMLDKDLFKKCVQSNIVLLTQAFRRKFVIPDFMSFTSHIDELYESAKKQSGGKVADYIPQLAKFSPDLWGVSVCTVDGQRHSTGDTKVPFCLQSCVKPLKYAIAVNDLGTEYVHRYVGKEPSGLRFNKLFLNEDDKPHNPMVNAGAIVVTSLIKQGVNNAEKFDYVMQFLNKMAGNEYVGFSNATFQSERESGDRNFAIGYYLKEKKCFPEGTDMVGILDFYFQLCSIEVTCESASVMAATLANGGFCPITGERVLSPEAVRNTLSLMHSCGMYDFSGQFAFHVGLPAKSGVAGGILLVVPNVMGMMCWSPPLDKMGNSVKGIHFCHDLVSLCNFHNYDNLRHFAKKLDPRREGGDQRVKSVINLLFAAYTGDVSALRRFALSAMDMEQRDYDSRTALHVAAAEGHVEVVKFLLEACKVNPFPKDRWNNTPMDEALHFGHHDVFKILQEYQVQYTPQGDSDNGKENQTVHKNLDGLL
#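 Read-out is an Amplex red fluorescence increase coupled through glutamate oxidase and HRP, measured before and after 30 min room-temperature incubation. hKGA is in 45 mM KH2PO4 (pH 8.2) with 0.02% Tween-20; glutamine added as 1mM solution.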
# BAZ2B inh – blocks human BAZ2B; Potency, µM (top dose mostly 114 µM), inactives show at the top dose activity change, negative = inhibition, most hits filed as inhibitors; 360,000 tested, 4.4% active; AID 504333; AlphaScreen BAZ2B-H3K14Ac peptide displacement; Q9UIF8; note: % is set by controls: 0 for no effect and ±100 for the full control effect; nearly all actives have a fitted effect of over 60% in size
#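 BAZ2B 50 nM plus b-H3(5-23)K14Ac 50 nM, PBS pH 7.4/0.01% Tween-20, 30 min RT; compound added (max 110 uM), 30 min RT; streptavidin donor/Ni-chelate acceptor beads 10 ug/mL final, 20 min dark; AlphaScreen read.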
# HP1b binding inh – HP1-beta chromodomain-methylated histone interaction inhibition | 390,000 tested, 0.56% active | Potency, µM (titrated, usually from 114 µM), without a hit: at the top dose activity change, negative = inhibition, usual class: inhibitors | AlphaScreen HP1-beta / biotin-H3K9me3 peptide binding; note: nearly all actives have a fitted effect of over 70% in size
#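 AlphaScreen: HP1-beta (50 nM) preformed 30 min with biotin-H3(1-18)K9me3 peptide (50 nM) in PBS pH 7.4, 0.01% Tween-20. Compound added for 30 min at RT, then streptavidin donor/nickel chelate acceptor beads (10 ug/mL) for 30 min.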
# JMJD2A Tudor – JMJD2A Tudor domain (human) inhibition; Potency, µM (highest dose often 114 µM), inactives show at the highest dose activity change, negative = inhibition, usual class: inhibitors; AID 504339; 390,000 tested, 4.4% active; AlphaScreen JMJD2A-Tudor / H3K4me3 peptide binding; note: % is set by controls: 0 for no effect and ±100 for the full control effect; nearly all actives have a fitted effect of over 50% in size
# An asterisk follows results filed as active; ? = inconclusive; · = no result given; [ ] = remark or other dose. Calls come from the whole dose curve; as a rule, active = well fitted curve in the direction sought with a large enough effect; inconclusive = small, poorly fitted or top-dose-only effect, or another doubt; inactive = no such curve, though single readings can be large; an effect the other way counts as inactive or inconclusive. Potency is the fitted concentration of half-maximal effect.
SMILES,G9a block,GLS inh,BAZ2B inh,HP1b binding inh,JMJD2A Tudor
COc1ccc(C(=O)Nc2ccc(NC(=O)c3cccs3)cn2)cc1,22µM*,-6%,?,32%,?
CCCCN1CCC(COC(=O)c2cc(Cl)c(N)c3c2OCCO3)CC1,?,-1%,5%,25%,-1%
CCn1c(C(=O)N2CCC(C(=O)N3CCN(c4cccc(C)c4C)CC3)CC2)cc2sccc21,?,1%,22µM*,-12%,?
O=Cc1ccc(-c2nc3ccccc3s2)o1,-2%,20%,-21%,19%,-15%
COc1ccccc1C1C=C(c2ccc(Cl)cc2)Nc2nc(NS(C)(=O)=O)nn21 (stereo not given),50µM*,·,3%,·,·
O=c1c2ccccc2oc2cc(C#Cc3ccccn3)ccc12,·,-4%,·,81%,-19%
CC(C)n1c2ccccc2c2cc([N+](=O)[O-])ccc21,0%[59 µM],7%,2%,20%,-10%
O=C(NNC(=O)c1ccc2c(c1)OCO2)NC12CC3CC(CC(C3)C1)C2,20%[59 µM],9%,5%,41%,-10%
CCc1noc(C)c1C(=O)Nc1nc2c(F)cc(F)cc2s1,13%[12.7 µM],-1%,-3%,35%,-5%
O=c1[nH]cc(-c2ccc(Br)cc2)n1Cc1ccccc1,11µM*,-2%,?,-38%,-28%
Cn1c(SCC(=O)c2ccc(O)c(O)c2)nnc1-c1cccs1,·,-14%,50µM*,-5%,25µM*
CCCNC(=O)c1ccc(OC)cc1OC,-4%,11%,6%,13%,-14%
Cc1ccc(NS(=O)(=O)c2ccc3c(c2)NC(=O)CC(=O)N3)cc1C,0%,1%,-10%,33%,-18%
Cc1ccc(NC(=O)CSc2nc(-c3cccs3)nc3cc(=O)[nH]n23)cc1,23%[59 µM],?,79µM*,21%,-21%
S=C(NCCCn1ccnc1)NC1CCCCC1,6%[59 µM],-6%,-37%,33%,-4%
COc1ccc(-c2sc3ccccc3c2-c2ccc(O)cc2)cc1,·,5%,·,6%,-30%
O=C(c1ccc(F)cc1)c1cn[nH]c1-c1ccccc1O,-10%[59 µM],21%,·,32%,-9%
N#CCCSCc1ccc2oc(C(=O)O)cc2c1,?,-15%,-5%,28%,-17%
COc1ccc(S(=O)(=O)NNc2nc(C)cc(C)n2)cc1Br,22µM*,24%,6%,-8%,-15%
COc1cc(/C=N/NC(=S)Nc2cccc(S(=O)(=O)N(C)C)c2)ccc1O,-1%[59 µM],10µM*,-38%,-21%,?
COc1cccc(OCC(O)CO)c1 (stereo not given),3%[12.7 µM],3%,2%,29%,6%
COC(=O)c1cccc(S(=O)(=O)N2CCC(c3nc4ccccc4o3)CC2)c1,-12%[59 µM],-3%,-3%,31%,-21%
COc1ccc(C(=O)NCC(=O)N=Nc2c(O)n(C)c3ccccc23)cc1OC,?,-2%,-6%,29%,-3%
COc1ccc(CN(Cc2ccco2)C(=O)COc2ccccc2Cl)cc1,-4%[59 µM],-2%,21%,46%,-15%
NCCCC[C@H]1CNC(=S)N1CCc1cc(C(F)(F)F)cc(C(F)(F)F)c1,21%[12.7 µM],2%,-29%,34%,-19%
SMILES,G9a block,GLS inh,BAZ2B inh,HP1b binding inh,JMJD2A Tudor
CCCCCCCCSc1nnc2[nH]c(=O)cc(N)n12,-9%,-4%,-19%,-17%,11µM*
c1cc(CNCCCN2CCOCC2)ccn1,?,-22%,-4%,36%,-1%
O=C(CC12CC3CC(CC(C3)C1)C2)NC(=S)N1CCCCC1,11µM*,11%,-5%,?,-18%
C[n+]1ccc(/C=C/c2ccc3ccccc3c2)cc1,7.1µM*,·,·,·,·
O=C(CSc1ncn(-c2ccccc2)n1)Nc1ccc2c(c1)OCCO2,?,5%,-3%,16%,-19%
CCOc1ccc(C(=O)Nc2ccc3nc(Nc4cccc(C(F)(F)F)c4)cc(C)c3c2)cc1OCC,7%[59 µM],-5%,-12%,30%,-4%
Cc1ccc(C)c(S(=O)(=O)ON2C(=O)c3ccccc3C2=O)c1,7.9µM*,26%,-6%,32µM*,?
CCN1C(=O)/C(=C/N2CCc3ccccc32)SC1=S,1%[12.7 µM],-10%,-3%,21%,-4%
CCCC(=O)N(Cc1cc(=O)[nH]c2ccccc12)c1ccc(C)cc1,25µM*,-3%,-3%,-9%,89µM*
Cn1c(=O)c2cc(S(=O)(=O)N3CCOCC3)ccc2n(C)c1=O,-26%[12.7 µM],-2%,22%,51%,-6%
Cc1ccc(C)c(SCC(=O)NNC(=O)c2ccccc2)c1,45µM*,-11%,-15%,45%,7%
COc1ccc(C2NC(=S)NC(C)=C2C(=O)N2CCOCC2)cc1 (stereo not given),40µM*,-9%,5%,41%,2%
COC(=O)c1ccc(NC(=O)c2c(Br)cnn2C)cc1,7.9µM*,-12%,-15%,-4%,-9%
O=C(NC1CCCCC1)c1cc(-c2ccccn2)nc2ccccc12,50µM*,1%,-14%,15%,-17%
Cc1ccc(S(=O)(=O)NC(C(=O)Oc2ccc3ccc(=O)oc3c2)c2ccccc2)cc1 (stereo not given),7.9µM*,12%,1%,37%,-12%
COc1ccc2[nH]c(C(=O)O)c(NS(=O)(=O)c3ccc(C)cc3C)c2c1,40µM*,-18%,-30%,8%,-29%
COc1ccc(CCNC(=O)C(=O)NCC2OCCN2S(=O)(=O)c2cc(F)ccc2F)cc1OC (stereo not given),14%,14%,-1%,21%,-14%
CCCCn1c(-c2csc(C(C)C)c2)n[nH]c1=S,4µM*,-19%,-8%,?,79µM*
O=C(NCc1ccco1)c1ccc(Oc2ccccc2)cc1,?,-8%,-13%,-2%,-32%
